According to PubChem BioAssay (NCATS):
Results filed as inconclusive are left out. Entries that show only a call come without a potency. Values without a mark were called inactive. Calls of active or inactive are those of the source. Calls follow the shape of the dose curve; as a rule, active = well fitted inhibition curve with a large enough effect; inconclusive = small, poorly fitted or top-dose-only effect; inactive = flat fitted curve, though single readings scatter.

Columns and labels:
PAD = test: qHTS profiling for inhibitors of Plasmodium falciparum proliferation (AID 504749); also: potency is read from the fitted curve at half-maximal effect; conditions: P. falciparum in erythrocytes, SYBR Green DNA, 72 h; series mostly up to 28.7 µM
Summary of the method: (§1)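 SYBR Green fluorescence of parasite DNA, read after lysis and overnight dark incubation, measured growth over 72 h in erythrocyte culture at 0.3% parasitemia and 2.5% hematocrit. Data normalised to DMSO and 0.29 uM artemisinin, with plate-drift correction.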

PC15 = test: as above; conditions: P. falciparum in erythrocytes, SYBR Green DNA, 72 h; series mostly up to 28.7 µM
Summary of the method: as §1

PC26 = test: as above; conditions: P. falciparum in erythrocytes, SYBR Green DNA, 72 h; series mostly up to 28.7 µM
Summary of the method: as §1

PC49 = test: as above; conditions: P. falciparum in erythrocytes, SYBR Green DNA, 72 h; series mostly up to 28.7 µM
Summary of the method: as §1

SC27B = test: as above; conditions: P. falciparum in erythrocytes, SYBR Green DNA, 72 h; series mostly up to 28.7 µM
Summary of the method: as §1

TAB109 = test: as above; conditions: P. falciparum in erythrocytes, SYBR Green DNA, 72 h; series mostly up to 28.7 µM
Summary of the method: as §1

TAB113 = test: as above; conditions: P. falciparum in erythrocytes, SYBR Green DNA, 72 h; series mostly up to 28.7 µM
Summary of the method: as §1

W2 = test: as above; conditions: P. falciparum in erythrocytes, SYBR Green DNA, 72 h; series mostly up to 28.7 µM
Summary of the method: as §1

CRL-7250 = normal cell line; test: Cytotoxic Profiling of Annotated Libraries Using Quantitative High-Throughput Screening (AID 1296008); conditions: Five cell lines viability, CellTiter-Glo ATP luminescence, 48-72 h; stronger effect = lower value
Summary of the method: (§2)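 Cytotoxicity was measured as CellTiter-Glo ATP luminescence, read after 10 min at room temperature. Compound treatment of the cells lasted 48 or 72 hr at 37 degrees Celsius in a qHTS format.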

HEK293 = test: as above; conditions: Five cell lines viability, CellTiter-Glo ATP luminescence, 48-72 h; stronger effect = lower value
Summary of the method: as §2

HaCat [1] = test: as above; conditions: Five cell lines viability, CellTiter-Glo ATP luminescence, 48-72 h; stronger effect = lower value
Summary of the method: as §2

KB-3-1 = test: as above; conditions: Five cell lines viability, CellTiter-Glo ATP luminescence, 48-72 h, stronger effect = lower value
Summary of the method: as §2

NIH3T3 = test: as above; conditions: Five cell lines viability, CellTiter-Glo ATP luminescence, 48-72 h; stronger effect = lower value
Summary of the method: as §2

HACAT [2] = test: qHTS assay to identify novel small-molecules to repurpose for Merkel cell carcinoma treatment (AID 1296009); conditions: MCC and control cell lines, CellTiter-Glo viability, 72 h; at 44.8 µM (top of the series) unless noted
Summary of the method: (§3)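 Cell viability, measured as CellTiter-Glo luminescence, was normalized between DMSO and no-cell wells. The cells had been exposed to 8- or 11-point compound dilutions for 72 hr at 37 degree celsius.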

MCC-13 = test: as above; conditions: MCC and control cell lines, CellTiter-Glo viability, 72 h; series mostly up to 46 µM
Summary of the method: as §3

MCC-26 = test: as above; conditions: MCC and control cell lines, CellTiter-Glo viability, 72 h; series mostly up to 46 µM
Summary of the method: as §3

MKL-1 = test: as above; conditions: MCC and control cell lines, CellTiter-Glo viability, 72 h; series mostly up to 46 µM
Summary of the method: as §3

MKL-2 = test: as above; conditions: MCC and control cell lines, CellTiter-Glo viability, 72 h; series mostly up to 46 µM
Summary of the method: as §3

TAB165 = test: qHTS profiling for inhibitors of Plasmodium falciparum proliferation (AID 504749); also: potency is read from the fitted curve at half-maximal effect; conditions: P. falciparum in erythrocytes, SYBR Green DNA, 72 h; series mostly up to 28.7 µM
Summary of the method: as §1

HEK293T = test: qHTS assay to identify novel small-molecules to repurpose for Merkel cell carcinoma treatment (AID 1296009); conditions: MCC and control cell lines, CellTiter-Glo viability, 72 h; at 44.8 µM (top of the series) unless noted
Summary of the method: as §3
Also: nearly all actives have a fitted effect of over 60% in size.

CC[N+](C)(CC)CCOC(=O)C1c2ccccc2Oc2ccccc21
Potency (PAD): inactive | Potency (PC15): inactive | Potency (PC26): inactive | Potency (PC49): inactive | Potency (SC27B): inactive | Potency (TAB109): inactive | Potency (TAB113): inactive | Potency (W2): inactive | outcome (CRL-7250): inactive | max response (HEK293): -9.27% | outcome (HaCat [1]): inactive | max response (KB-3-1): 56.3% | max response (NIH3T3): 2.85% | outcome (HACAT [2]): inactive | outcome (MCC-13): inactive | outcome (MCC-26): inactive | outcome (MKL-1): inactive | outcome (MKL-2): inactive

Cc1ccccc1N=Nc1ccc(N=Nc2c(O)ccc3ccccc23)c(C)c1
Potency (PAD): inactive | Potency (PC15): inactive | Potency (PC26): inactive | Potency (PC49): inactive | Potency (SC27B): inactive | Potency (TAB109): inactive | Potency (TAB113): inactive | Potency (TAB165): inactive | Potency (W2): inactive | max response (CRL-7250): -16.7% | outcome (HEK293): inactive | max response (HaCat [1]): 0.728% | max response (KB-3-1): 9.66% | max response (NIH3T3): 0.522% | outcome (HEK293T): inactive | outcome (MCC-13): inactive | outcome (MKL-1): inactive | outcome (MKL-2): inactive

C[C@@H]1O[C@@H](OC[C@H]2O[C@@H](Oc3c(-c4ccc(O)c(O)c4)oc4cc(O)cc(O)c4c3=O)[C@H](O)[C@@H](O)[C@@H]2O)[C@H](O)[C@H](O)[C@H]1O
Potency (PAD): inactive | Potency (PC15): inactive | Potency (PC26): inactive | Potency (PC49): inactive | Potency (SC27B): inactive | Potency (TAB109): inactive | Potency (TAB113): inactive | Potency (TAB165): inactive | Potency (W2): inactive | max response (CRL-7250): -4.29% | outcome (HEK293): inactive | max response (HaCat [1]): 2.78% | max response (KB-3-1): 16.6% | max response (NIH3T3): -8.53% | outcome (HEK293T): inactive | outcome (MCC-13): inactive | outcome (MCC-26): inactive | outcome (MKL-1): inactive | outcome (MKL-2): inactive

CCCCCCCCCCOc1cc2c(=O)c(C(=O)OCC)c[nH]c2cc1OCC
Potency (PAD): 3.5 nM (active) | Potency (PC15): 6.3 nM (active) | Potency (PC49): 7.9 nM (active) | Potency (SC27B): 2.5 nM (active) | Potency (TAB109): 2.5 nM (active) | Potency (TAB113): 2.8 nM (active) | Potency (TAB165): 1.3 nM (active) | Potency (W2): 1.7 nM (active) | outcome (CRL-7250): inactive | outcome (HEK293): inactive | max response (HaCat [1]): -5.57% | max response (KB-3-1): 7.91% | max response (NIH3T3): -1.43% | outcome (HEK293T): inactive [at 4.96 µM] | activity change, negative = cytotoxicity (MCC-13): 9.19% [at 4.84 µM] | activity change, negative = cytotoxicity (MCC-26): -1.97% [at 4.84 µM] | activity change, negative = cytotoxicity (MKL-1): -4.83% [at 4.84 µM] | activity change, negative = cytotoxicity (MKL-2): 10.7% [at 4.84 µM]

C[N+](C)(C)CC(O)CC(=O)[O-] (stereo not drawn)
max response (CRL-7250): -9.06% | max response (HEK293): -5.18% | max response (HaCat [1]): 4.86% | max response (KB-3-1): -5.76% | outcome (NIH3T3): inactive | outcome (MCC-13): inactive | outcome (MCC-26): inactive | outcome (MKL-1): inactive | outcome (MKL-2): inactive

O=C1CC[C@@H](C(=O)O)N1
Potency (PAD): inactive | Potency (PC15): inactive | Potency (PC26): inactive | Potency (PC49): inactive | Potency (SC27B): inactive | Potency (TAB109): inactive | Potency (TAB113): inactive | Potency (TAB165): inactive | max response (CRL-7250): 1.58% | outcome (HEK293): inactive | max response (HaCat [1]): 4.13% | max response (KB-3-1): 18.1% | max response (NIH3T3): 0.792% | outcome (HEK293T): inactive | outcome (MCC-13): inactive | outcome (MCC-26): inactive | outcome (MKL-1): inactive | outcome (MKL-2): inactive

COC(=O)c1ccccc1C(=O)c1ccc(OCCN2CCCCC2)cc1
Potency (PAD): inactive | Potency (PC15): inactive | Potency (PC26): inactive | Potency (PC49): inactive | Potency (SC27B): inactive | Potency (TAB109): inactive | Potency (TAB113): inactive | Potency (TAB165): inactive | max response (CRL-7250): -2.25% | outcome (HEK293): inactive | max response (HaCat [1]): -0.875% | max response (KB-3-1): -16% | max response (NIH3T3): -3.51% | outcome (HEK293T): inactive | outcome (MCC-13): inactive | outcome (MCC-26): inactive | outcome (MKL-1): inactive | outcome (MKL-2): inactive
